Source: PubChem BioAssay (Broad Institute)
Tgondii IFNg – inhibitors of Toxoplasma gondii growth with IFN-gamma. Toxoplasma gondii growth in IFN-gamma-treated host cells; hits give low values. activity change, negative = inhibition, % (concentration not given with the values). 69,000 tested, 3.8% active. AID 1259416; in the data active = activity change below about -70%, passing the limit was not always enough;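 also: host cells are HeLa cells infected with Toxoplasma gondii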
* marks the source's active call; other numbers are inactive results; ! = not active in a repeat. Shown is part of a subset that was picked to be rich in hits.

Screening COc1ccccc1C1(NC(=O)CCn2ccnc2-c2ccccc2)CCCC1 returned Tgondii IFNg -4.5.
For Cc1cccc(-c2nc(Cn3nnc(-c4nc(-c5ccccc5C)no4)c3C)c(C)o2)c1 the results were Tgondii IFNg 7.1.
CN(C)CC1COc2ccccc2CN1C(=O)c1ccnn1C (centres undefined) was read as Tgondii IFNg 122.2.
Cc1cc(C(=O)N2CCc3ncnc(C)c3CC2)no1 was read as Tgondii IFNg 24.2.
Screening CCOC(=O)N1CCC(NC(=O)C2CC23CCN(Cc2ccc(OC)c(OC)c2Cl)CC3)CC1 (centres undefined) returned Tgondii IFNg 3.6.
For CCn1ncnc1CN1CCC(CNC(=O)C2CCCCC2)C1 (centres undefined) the results were Tgondii IFNg -0.4.
O=C(Nc1ccccc1F)N1CCC2(CC1)Nc1ccccc1-n1cccc12 was read as Tgondii IFNg 271.4.
For CC(=O)Nc1ccc(S(=O)(=O)N2CCC(Cc3cc(N)nc(C)n3)CC2)cc1 the results were Tgondii IFNg -2.6.
Screening CCOC1CC2(CCN(C(=O)Cc3cccc(F)c3)CC2)C1 returned Tgondii IFNg 71.2.
CCCC1C=CCN1C(=O)c1cc(COc2ccccc2)[nH]n1 (centres undefined) was read as Tgondii IFNg 6.1.
`O=C(COc1ccc(Cl)cc1)N1CCC2(CC1)Nc1ccc(Cl)cc1-n1cccc12` gave Tgondii IFNg 70.1.
`COc1ccc(Br)cc1-c1nc(Cn2ccn3nc(-c4ccccc4)cc3c2=O)c(C)o1` gave Tgondii IFNg 165.3.
O=C(C1CC2(CCNCC2)CN1)N1CCCN(Cc2ccccn2)CC1 (centres undefined) was read as Tgondii IFNg 0.0.
Screening CCn1c(C2CCNCC2)nn(CC23CC4CC(CC(C4)C2)C3)c1=O returned Tgondii IFNg -7.4.
CCc1c(C)c2ccc(OCC(=O)OC(C)C)c(C)c2oc1=O was read as Tgondii IFNg 37.4.
CCC(=O)N1CCC2(CC1)CC(N(C)Cc1ccccc1)CO2 (centres undefined) was read as Tgondii IFNg -7.6.
`CC(C)CN1C[C@@H]2CCN(C(=O)NC3CCCC3)CC[C@H]2S1(=O)=O` gave Tgondii IFNg -55.3.
Screening CO[C@@H]1CN(C)C(=O)c2cc(NC(=O)c3nc4ccccc4s3)ccc2OC[C@H](C)NC[C@H]1C returned Tgondii IFNg -91.8*.
CCOc1ccccc1NC(=O)c1c(O)c2cccnc2n(-c2cccc(F)c2)c1=O was read as Tgondii IFNg 100.4.
`CC1=C(C(=O)NCCCN(C)C2CCCCC2)C2(CCN(S(=O)(=O)c3cccs3)CC2)OC1=O` gave Tgondii IFNg -0.1.
`C=CCn1c(-c2c(-c3ccccc3)ncn2CCc2cnc[nH]2)nc2ccccc21` gave Tgondii IFNg -2.9.
`COc1ccc(-c2nnn(C3CCN(C(=O)c4cnsc4)CC3)n2)cc1` gave Tgondii IFNg -7.7.
Screening CCOCC1CN(C(=O)COc2ccccc2)Cc2nnn(C)c21 (centres undefined) returned Tgondii IFNg 16.7.
`COc1ccc(C2CC(=O)c3cnn(-c4nc5ccccc5s4)c3C2)cc1` (centres undefined) gave Tgondii IFNg 62.1.
For CCc1ccc(NC(=O)Cn2ncc3c(N4CCN(c5ccccc5)CC4)ncnc32)cc1 the results were Tgondii IFNg -65.6.
CS(=O)(=O)N[C@@H]1CCN(C2CCOCC2)[C@@H]1Cc1cccnc1 was read as Tgondii IFNg -5.5.
`O=C(Cn1ncc2c(N3CCCCCC3)ncnc21)NCc1cccc(C(F)(F)F)c1` gave Tgondii IFNg 37.4.
For CC1CCN(S(=O)(=O)c2ccc3c(ccc(=O)n3CC(=O)NCc3ccc(Cl)cc3)c2)CC1 the results were Tgondii IFNg -64.1.
`Cc1nc(N)sc1-c1ccnc(Nc2ccc(N3CCOCC3)cc2)n1` gave Tgondii IFNg -79.4*.
`c1ccc2c(-c3c[nH]c4ccccc34)c3ccccc3nc2c1` gave Tgondii IFNg -86.0*.
C=C1SC(Nc2c(C)cccc2C)=NC12CCCCC2 was read as Tgondii IFNg -81.1*.
CNC(=O)CCN(C)c1nc(-c2cccnc2)nc2c1cnn2C was read as Tgondii IFNg -12.2.
`COCCN1CCC2(CCCN(c3cnccn3)C2)CC1` gave Tgondii IFNg -53.4.
Screening Cc1cccc(NC(=O)N2CCC3(CC(=O)N(c4cccc(F)c4)C3)C2)c1 (centres undefined) returned Tgondii IFNg 0.8.
`Cc1ccc(-n2ncc3c(-n4nc(C)cc4NC(=O)CCC4CCCC4)ncnc32)c(C)c1` gave Tgondii IFNg -30.8.
`O=C(CCc1ccccc1)N1CCC2(CC1)Nc1ccccc1-n1cccc12` gave Tgondii IFNg 42.3.
C[C@@H]1CCCCO[C@H](CN(C)CC2CC2)[C@H](C)CN([C@H](C)CO)C(=O)c2cc(NC(=O)c3ccccc3)ccc2O1 was read as Tgondii IFNg 92.0.
Cn1c(-c2ccc(Cl)cc2)n[nH]c1=S was read as Tgondii IFNg -96.9*.
`Cc1cc(C)c(NC(=O)C(=O)NCCc2csc(-c3cccc(F)c3)n2)c(C)c1` gave Tgondii IFNg -79.6*.
Screening O=C(NCc1sccc1COc1ccc(Cl)cc1)Nc1cccc(C(F)(F)F)c1 returned Tgondii IFNg -55.1.
Cc1ccc(Nc2ncccc2C(=O)O)c(C)c1 was read as Tgondii IFNg 28.2.
For C=CCN1CCO[C@H]2CN(C(=O)Cc3ccsc3)CC[C@@H]2C1 the results were Tgondii IFNg 7.9.
CCOc1ccc(CNC(=O)Cn2ncc3c(N4CCCCCC4)ncnc32)cc1OCC was read as Tgondii IFNg 76.3.
Screening CCOc1ccc(-c2nc3c(s2)CN(S(=O)(=O)c2ccccc2C)CC3)cc1 returned Tgondii IFNg -94.0*.
For Cc1ccc(-n2c(SCc3nc(-c4cccc(C)c4)oc3C)nc3c(=O)[nH]cnc32)cc1 the results were Tgondii IFNg inactive.
For O=C(Cn1ncc2c(N3CCCCCC3)ncnc21)NCc1ccc(F)cc1F the results were Tgondii IFNg -92.7*.
COc1ccc(NC(=O)CN2C(=O)CCc3cc(S(=O)(=O)N4CCCCC4)ccc32)cc1Cl was read as Tgondii IFNg -31.3.
Screening CC1CCCCN1S(=O)(=O)c1ccc2c(c1)CCC(=O)N2CC(=O)Nc1ccc2c(c1)OCCO2 (centres undefined) returned Tgondii IFNg -12.2.
Cc1ccc(NC(=O)CN2C(=O)CCc3cc(S(=O)(=O)N4CCCCC4C)ccc32)cc1C (centres undefined) was read as Tgondii IFNg -83.5*.
Cc1cc(OCc2nc3ccccc3[nH]2)ccc1C(C)C was read as Tgondii IFNg -86.6*.
For CN(C)C(=O)N1CCC(c2nc3ccc(-c4ccncc4)cn3n2)CC1 the results were Tgondii IFNg 18.9.
CC(C)(C)NC[C@H](O)COc1ccccc1C1CCCC1 was read as Tgondii IFNg 16.3.
Screening Cc1c(C2CCN(CCc3ccccc3)CC2)noc1-c1ccc(Cl)cc1 returned Tgondii IFNg -76.4*!.
`CN(C)c1cccc(C(=O)N2CCC3(CC2)Nc2ccc(Cl)cc2-n2cccc23)c1` gave Tgondii IFNg 12.3.
`COc1ccc(C(=O)N(c2ccc(C(C)C)cc2)C2(C(=O)NCc3ccccc3)CCN(C(C)=O)CC2)cc1` gave Tgondii IFNg -95.5*.
O=C(Cn1ncc2c(N3CCN(c4ccccc4)CC3)ncnc21)N1CCCCC1 was read as Tgondii IFNg 65.1.
Screening COc1ccc(Cc2cnc(NC(=O)c3ccc(Cn4ccnc4)o3)s2)cc1 returned Tgondii IFNg 20.0.
